Rows were chosen to be rich in hits. Some 12% of all compounds tested hit in one or more screens of this group.
Pf growth 48h = Primary qHTS for delayed death inhibitors of the malarial parasite plastid, 48 hour incubation | P. falciparum luciferase growth in erythrocytes, 48 h | Potency, µM (highest dose often 28.7 µM), for the others: top-dose activity change, negative = inhibition, most hits filed as inhibitors | actives 5.9% (n = 310,000); also: % is scaled to controls: 0 for no effect and ±100 for the full control effect
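Compounds are pin-transferred into medium, infected erythrocytes (2% hematocrit, 0.1% parasitemia final) are added, and plates sit one parasite generation at 37 C in 5% CO2. Detection reagent is then added and luminescence measured.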
Pf growth 96h = Primary qHTS for delayed death inhibitors of the malarial parasite plastid, 96 hour incubation; actives 6.9% (n = 320,000); Potency, µM (top dose mostly 28.7 µM), without a hit: top-dose activity change, negative = inhibition, most hits filed as inhibitors; P. falciparum luciferase reporter growth, 96 h; also: % is scaled to controls: 0 for no effect and ±100 for the full control effect
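Delayed-death screen, second-generation endpoint: infected erythrocytes, 2% hematocrit, 0.05% parasitemia final; 96 hours at 37 C, 5% CO2; luciferase detection reagent; luminescence decrease equals reduced growth.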
AmpC inh detg = qHTS Inhibitors of AmpC Beta-Lactamase (assay with detergent); AmpC hydrolysis of nitrocefin, absorbance 480 nm, 0.01% Triton; Potency, µM (series often up to 114 µM), for inactives: at the top dose activity change, negative = inhibition, most hits filed as inhibitors; actives 0.041% (n = 370,000); P00811;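 also: 0% = no-compound wells and -100% = no-enzyme wells; nearly all actives have a fitted effect of over 25% in size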
Target sequence (P00811 whole entry, looked up): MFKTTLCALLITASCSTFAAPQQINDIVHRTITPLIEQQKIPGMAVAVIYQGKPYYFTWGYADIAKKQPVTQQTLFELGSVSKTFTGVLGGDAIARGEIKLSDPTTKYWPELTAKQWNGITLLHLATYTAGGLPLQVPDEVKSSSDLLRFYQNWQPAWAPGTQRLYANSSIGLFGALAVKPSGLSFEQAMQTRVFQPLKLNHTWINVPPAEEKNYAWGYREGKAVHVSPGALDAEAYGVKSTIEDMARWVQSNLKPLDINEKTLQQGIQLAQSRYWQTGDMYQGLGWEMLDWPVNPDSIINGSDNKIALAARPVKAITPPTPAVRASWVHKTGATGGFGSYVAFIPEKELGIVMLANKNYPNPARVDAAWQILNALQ
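20 mM phosphate pH 7.0 + 0.01% (detergent screen) or 0.0001% Triton X-100; 5.3 nM AmpC reagent; cpd preinc 15 min RT; nitrocefin (800 uM stock) to start; A480 q20 s × 4 min; Activity was normalised to no-enzyme and no-compound control wells.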
SARS PLpro yeast = qHTS of Yeast-based Assay for SARS-CoV PLP. S. cerevisiae expressing SARS-CoV PLpro, growth rescue. Potency, µM (top dose mostly 32.9 µM), for the others: at the highest dose activity, positive = growth rescue, hits mostly activators. AID 485353, 2010. actives 0.19% (n = 330,000); calls by dose curve; also: 0% is about no effect; nearly all actives have a fitted effect of over 55% in size
AmpC no deterg = qHTS Inhibitors of AmpC Beta-Lactamase (assay without detergent); Potency, µM (doses to about 57.1 µM), inactives show at the top dose activity change, negative = inhibition, most hits filed as inhibitors; AmpC nitrocefin hydrolysis, absorbance 480 nm, 0.0001% Triton; P00811; actives 0.52% (n = 330,000);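 also: plate controls were no compound for no effect and no enzyme for full effect; nearly all actives have a fitted effect of over 20% in size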
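AmpC (5.3 nM in the dispensed reagent) in 20 mM phosphate pH 7.0 with 0.01% (detergent screen) or 0.0001% Triton X-100 was preincubated with compounds for 15 min at room temperature. Nitrocefin was then added from an 800 uM solution, and hydrolysis was followed at 480 nm.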
Sm TGR inh = qHTS Assay for the Inhibitors of Schistosoma Mansoni Peroxiredoxins; AID 485364, 2010; actives 3% (n = 360,000); Potency, µM (highest dose often 114 µM), inactives show at the highest dose activity change, negative = inhibition, usual class: inhibitors; purified TGR, DTNB reduction, TNB absorbance 405 nm; also: % is scaled to controls: 0 for no effect and ±100 for the full control effect; nearly all actives have a fitted effect of over 60% in size
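TGR 20 nM + NADPH 100 uM (dispensed conc.), cpd preinc 15 min RT; start with NADPH (500 uM addition) then DTNB (15 mM addition). Kinetic TNB absorbance, 405 nm filter. Four-parameter Hill fit across titration.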
* = called active by the depositor; ? = inconclusive; / = no result given; [ ] = remark or other dose. Unless noted, calls follow the shape of the dose curve; as a rule, active = well fitted curve in the direction sought with a large enough effect; inconclusive = small, poorly fitted or top-dose-only effect, or another doubt; inactive = no such curve, though single readings can be large; an effect the other way counts as inactive or inconclusive. Potency is read from the fitted curve at half-maximal effect.

SMILES	Pf growth 48h	Pf growth 96h	AmpC inh detg	SARS PLpro yeast	AmpC no deterg	Sm TGR inh
Cc1cccc(C)c1NC(=O)CC12CCCN1CCC2	-9.2%	6.01µM*	/	/	/	/
COc1ccc(N2CCN(CCCn3c(=S)[nH]c4ccccc4c3=O)CC2)cc1	?	?	1.3%	0.7%	-21.5%	-13.8%
CC[n+]1c(C)n(C)c2cc(S(=O)(=O)N(C)C)ccc21	-0.2%	65.9%	-4.5%	1.0%	-14.8%	50.1µM*
Cc1ccc(C(=O)COC(=O)CCc2nc3ccccc3[nH]c2=O)cc1C	11.5%	2.62µM*	-1.0%	6.0%	-32.5%	-0.6%
Cn1c(=O)c(C(=O)CN2CCc3ccccc32)c(N)n(Cc2ccccc2)c1=O	11.7µM*	8.28µM*	-1.5%	-5.9%	-25.4%	3.0%
Cc1nc(/N=C\c2ccc(N(C)C)cc2)sc1C	9.1%	68.1%	-12.4%	5.1%	-8.9%	-3.8%
O=C(Oc1ccc2c(=O)c(Cl)coc2c1)c1ccncc1	0.0%	-64.6%	?	-1.6%	14.5%	8.91µM*
O=S(=O)(c1ccccc1)c1nnn2c1nc(NCc1ccccc1)c1cc(Cl)ccc12	/	/	?	/	/	5.5%
O=C(NN=Cc1ccc(F)cc1)c1cccc(S(=O)(=O)N2CCCC2)c1	/	/	/	3.4%	-21.5%	/
O=C(O)CNc1nc(-c2ccccc2)c2cc([N+](=O)[O-])ccc2n1	6.2%	14.8%	-2.6%	-1.8%	-21.9%	-13.9%
COc1ccccc1/C=c1\sc2nc(-c3ccco3)nn2c1=O	15.0%	?	?	2.5%	-32.1%	11.2µM*
Cc1ccc(NC(=O)CN2C(=O)C(c3ccccc3)=NC2(C)C)cc1C	/	/	-1.7%	/	/	-0.9%
O=[N+]([O-])/C(C(Cl)=C(Cl)Cl)=C(/Sc1ccccc1)N1CCCCC1	?	?	0.9%	1.3%	-21.6%	28.2µM*
CCc1cc(=O)oc2cc(C)cc(O)c12	/	21.3%	-1.4%	-21.6%	-2.4%	4.9%
O=C(O)c1cccc(N2C(=O)C3CC=C(Cl)CC3C2=O)c1 (configuration not stated)	/	10.4µM*	?	4.6%	-22.7%	0.0%
CCOC(=O)C1=C(C)NC(C)=C(C(=O)OCC)C1c1ccc(C)o1	?	?	-14.4%	1.2%	21.9%	?
CCn1cc2nc(SCC(=O)Nc3cc(OC)ccc3OC)n(Cc3ccc(Cl)cc3)c(=O)c2n1	/	/	16.1%	/	/	1.4%
N#CC(C#N)=C1C(=O)N(CCN2CCOCC2)c2ccccc21	-4.5%	4.2%	-3.6%	1.6%	2.3%	3.55µM*
Brc1ccc(CSc2nnc(-c3ccccn3)n2Cc2ccco2)cc1	?	3.7µM*	-13.8%	-21.7%	0.6%	39.8µM*
CSc1cc(-c2ccncc2)nc(-c2ccc(Cl)cc2)c1	/	14.7µM*	-17.7%	-4.2%	11.4%	3.3%
O=C(Nc1nc(-c2ccco2)cs1)c1ccccc1	/	84.3%	-15.2%	-16.4%	-36.1%	-14.6%[11.4 µM]
CC(=O)N(C1=C(N2CCOCC2)C(=O)c2ccccc2C1=O)c1ccc(C(=O)O)cc1	1.04µM*	0.415µM*	7.8%	0.0%	-19.9%	2.82µM*
COc1cccc(C(=O)Nc2nc3ccccc3s2)c1	323.4%	14.7µM*	-7.2%	-4.7%	-38.2%	-19.6%

Screening data: PubChem BioAssay, National Center for Advancing Translational Sciences (NCATS)
